Assay outcomes deposited in PubChem BioAssay by National Center for Advancing Translational Sciences (NCATS).
This is a sample that favours compounds with a hit; in the whole collection about 2.9% have one here.
IP6K1 inhibitor: Primary qHTS assay for small molecule inhibitors of Inositol hexaphosphate kinase 1 (IP6K1); AID 1645851, 2021; Inositol hexakisphosphate kinase 1 (Homo sapiens), Q92551; IP6K1 kinase, ADP-Glo luminescence, 2 h; hits give low values; 0.81% of 140,000 active; activity change, % (series mostly up to about 58 µM); in the data active means activity change below about -25%; further: on the % scale 0 is the no-effect control and ±100 the full control effect
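ADP-Glo luminescence measures ADP made by human IP6K1 during a 2 h RT reaction with ATP/IP6 (mix at 1.3 mM/130 uM); top library doses 57.5 and 19.1 uM final.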
SNCA expr inh: Primary qHTS assay for inhibitors of alpha-synuclein gene (SNCA) expression; HEK-293 SNCA-luciferase knock-in, luminescence, 24 h; Potency, µM (highest dose often 57.2 µM), without a hit: at the highest dose activity change, negative = inhibition, hits mostly inhibitors; 0.17% of 140,000 active; AID 1671194, 2021;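 further: potency means the concentration at half of the fitted maximal effect; plate controls were DMSO cells for no effect and cell-free wells for full effect; nearly all actives have a fitted effect of over 45% in size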
SNCA viab count: GF-AFC viability counterscreen for inhibitors of alpha-synuclein gene (SNCA) expression; HEK-293-SNCA-luc viability, GF-AFC fluorescence, 24 h; Potency, µM (titrated, usually from 57.1 µM), inactives show top-dose activity change, negative = cytotoxicity, actives largely listed as cytotoxic; 0.12% of 150,000 active; AID 1671193, 2021;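 further: potency means the concentration at half of the fitted maximal effect; 0% = DMSO-treated cells and -100% = medium-only wells without cells; nearly all actives have a fitted effect of over 30% in size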
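HEK-293-SNCA-luc cells (1500/well) plated 24 h, then exposed 24 h to a dilution series; GF-AFC added 30 min at 37C, fluorescence 405/540 nm; normalised to medium-only and DMSO wells, Hill fit.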
KDM5B inh: Primary screen for KDM5B Histone Demethylases FDH-coupled qHTS; Lysine-specific demethylase 5B (Homo sapiens), Q9UGL1; KDM5B demethylase, FDH-coupled NADH fluorescence (FDH is formaldehyde dehydrogenase); Potency, µM (doses to about 57.7 µM), actives largely listed as inhibitors; 2.6% of 220,000 active; further: potency means the concentration at half of the fitted maximal effect; 0% is about no effect; nearly all actives have a fitted effect of over 70% in size
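Compound dilutions met 200 nM (final) KDM5BΔAP for 10 min at room temperature before substrate addition. The substrate mix held 12.5 µM H3K4me3 with cofactors 25 µM α-ketoglutarate and 50 µM Fe²⁺. NADH signal gain over 30 min defined activity.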
* marks the source's active call; other numbers are inactive results; i = inactive; ? = inconclusive; . = no result given; ! = a repeat was not active; [ ] = another dose, or the depositor's remark. Unless noted, the call rests on the fitted dose curve; in most records, active means well fitted curve in the direction sought with a large enough effect; inconclusive means small, poorly fitted or top-dose-only effect, or another doubt; inactive means no such curve, though single readings can be large; an effect the other way counts as inactive or inconclusive.

SMILES | IP6K1 inhibitor | SNCA expr inh | SNCA viab count | KDM5B inh
Cc1ccc(-n2ncc3c(N4CCCCCC4)ncnc32)cc1Cl | 10 | 9% | 2% | i
Cc1nn(-c2ccccc2)c(OC(=O)c2ccccc2Br)c1S(=O)(=O)c1ccccc1 | -23 | 24% | 20% | ?
O=[S+]([O-])(c1cccs1)N1CCCN(c2ccc3nnc(C4CC4)n3n2)CC1 | 5 | . | . | .
Cc1ccc2c(C(=O)N3CCN(C4CCCCC4)CC3)cc(NC(=O)C3CCC3)cc2n1 | 7 | -16% | -3% | 25µM*
COc1ccc(-c2ccnc3nc(CC(C)C)nn23)cc1 | -4 | -4% | -6% | i
COc1ccc(Cl)cc1-c1cc2c(cn1)CN(Cc1cccnc1)CCN2 | -14 | 64%[87.6 µM] | 0%[87.6 µM] | 32µM*
CCOc1nccnc1NC1CCN(C(=O)C2CCCO2)CC1 (centres undefined) | -2 | -13% | -6% | 28µM*
CCc1ccc(N2CC(c3noc(-c4ccc(OC)c(F)c4)n3)CC2=O)cc1 (centres undefined) | 34 | 30% | 8% | 32µM*
O=C(NCc1ccccn1)C1CCCN(c2nc3ncccc3o2)C1 (centres undefined) | -7 | -4%[87.6 µM] | -6%[87.6 µM] | 35µM*
c1ccc2nc(SCc3ccc4c(c3)OCCO4)ccc2c1 | . | . | . | i
COc1ccc(-c2nc(C3CC3)nc3c2CCN(Cc2ccc(F)cc2)CC3)cc1 | 5 | -23% | -2% | ?
COc1ncccc1-c1cc2c(nc1OC)nc(CCc1ccccc1)n2C | 10 | -20%[87.6 µM] | -21%[87.6 µM] | ?
O=C(Nc1ccc(Cl)cc1)c1nc2c(o1)CCN(Cc1ccccc1)CC2 | 6 | 0%[87.6 µM] | -16%[87.6 µM] | 32µM*
CCn1ccnc1CN1CCCC12CCN(c1ccc(C(F)(F)F)cn1)CC2 | 13 | -9% | -16% | 20µM*
CCN(Cc1ccc(C(=O)NCCC(=O)N2CCCC2)cc1)C(C)C | . | . | . | i
COc1ccc(CNC(=O)CN(c2ccc(OC)cc2)S(=O)(=O)c2c(C)[nH]c(=O)[nH]c2=O)cc1 | -12 | 85% | 13% | i
Cc1nn(-c2ccccc2)c2c1C(C1CC1)N(CC1CN(C(=O)c3ccc(Cl)cc3)C1)C2=O (centres undefined) | 13 | . | . | .
Cc1nnc(NC2CC(c3cc(=O)[nH]c(C4CC4)n3)C2)c2ccccc12 (centres undefined) | 8 | 5% | -5% | i
COCC(=O)N1C[C@H](NC(=O)c2nc3ccccc3n(C)c2=O)[C@@H](C2CC2)C1 | -2 | -21% | 10% | 22µM*
CC(C)NC(=O)c1ccc2c(c1)C1(CCN(CC3CC3)C1)CN2Cc1ccccc1 (centres undefined) | 14 | -22%[87.6 µM] | 6%[87.6 µM] | 28µM*
COCCN1CCN(Cc2ccc(-c3n[nH]c4c3C(=O)c3c(NC(=O)NN5CCOCC5)cccc3-4)cc2)CC1 | 1 | . | 0.15µM* | .
Cn1nc(C(=O)N2CCCC2c2ccc3c(c2)OCCCO3)c2ccccc2c1=O (centres undefined) | . | . | . | i
Cc1ccc(Cl)cc1Nc1ncncc1-c1nc(-c2ccccc2)no1 | -6 | -14% | 10% | 25µM*
CCn1cnnc1-c1nn(C)c2c1CN(C(=O)CCC(=O)N1CC(=O)Nc3ccccc31)CC2 | -8 | 25% | 13% | 14µM*
COc1ccc(CN2Cc3[nH]cnc3C[C@H]2c2nc(-c3ccncc3)no2)cc1 | 9 | 10%[87.6 µM] | -8%[87.6 µM] | 28µM*
SMILES | IP6K1 inhibitor | SNCA expr inh | SNCA viab count | KDM5B inh
CC(C)(Oc1nn(CC2CCOCC2)c2ccccc12)C(=O)NCCc1ccccc1 | 6 | -7%[87.6 µM] | -22%[87.6 µM] | 35µM*
CN(C)C[C@@H]1CN(c2ncccn2)C[C@H]1NC(=O)c1cccc(Cl)c1 | 3 | 0% | -1% | 28µM*
O=C(OC1CCCCC1)c1nn(-c2ccccc2)c(=O)c2ccccc12 | . | . | . | i
CN(C)C/C=C/C(=O)Nc1cccc(C(=O)Nc2cccc(Nc3ncc(Cl)c(-c4c[nH]c5ccccc45)n3)c2)c1 | 1 | . | ? | .
Cc1ccccc1CNC(=O)CCc1ccnc(N2CCOCC2)c1 | -8 | 3% | 13% | 22µM*
C=CCNC(=O)[C@@H]1Cc2cn(CC#CC)c3cccc(c23)[C@H](CC(C)C)N1 | -12 | -17%[87.6 µM] | 1%[87.6 µM] | i
Cc1noc(C)c1-c1cc2cc(CO)oc2c(N2CCS(=O)(=O)CC2)n1 | 10 | 24%[87.6 µM] | -4%[87.6 µM] | 35µM*
COc1ccc(OCC(O)CN2CCC(=O)N(C/C=C/c3ccccc3)CCc3ccccc32)cc1 (centres undefined) | -5 | 13%[25.6 µM] | -1%[23.9 µM] | .
Cc1ncc2n1C(=O)N(C1CCN(Cc3ccc(F)cc3)CC1)C2 | 10 | ? | ? | i
COc1ccc(-n2nnnc2C2CCN(S(=O)(=O)c3ccccc3Cl)CC2)cc1 | . | . | . | i
COc1ccc(-c2nc3c(c(=O)[nH]2)CCN(C(=O)Nc2ccc(C)cc2C)C3)cc1 | 15 | -6% | -9% | 25µM*
CC(C)c1nc(-c2ccc(OC3CCN(S(=O)(=O)Cc4ccccc4)C3)cc2)no1 (centres undefined) | 9 | 90% | -9% | i
CCCc1c2c(nn1-c1cc(Cl)ccc1OC)CC(C)(C)CC2=O | . | . | . | i
CN(Cc1ccccc1)Cc1cc(C[C@H]2CNCC[C@H]2CC(=O)N2CCN(c3ccccn3)CC2)no1 | 0 | ? | -1% | 18µM*
CCCCn1c(=O)c(C(=O)N2CCC(c3ccccc3)CC2)nc2cccnc21 | 7 | -20% | 0% | .
COc1cc(Br)c(Nc2nc(-c3c(C)nc4ncccn34)cs2)c(Br)c1 | -13 | . | 6µM* | .
O=C(NCCn1ccn2nc(-c3ccc(F)cc3)cc2c1=O)c1cccc2[nH]ccc12 | -2 | -26% | -2% | 28µM*
O=C(Nc1cc(F)cc(F)c1)N1CCCC2(C1)Nc1cccnc1NC2=NC1CCCC1 (centres undefined) | 0 | -17% | -14% | 14µM*
CCc1noc(-c2cccn3c(CNC(=O)c4ccccc4)nnc23)n1 | 16 | -4% | -11% | 28µM*
Cn1ccc(C(=O)NCc2nnc3n2C(C(=O)NCC2CC2)CC3)n1 (centres undefined) | 18 | 59% | -2% | 100µM*
COc1cc(/C=C(\C#N)c2nc3ccccc3[nH]2)ccc1OC(C)C(=O)O (centres undefined) | . | . | . | i
Cc1ccccc1CN1CCc2nc(C(=O)NCCOc3ccccc3)oc2CC1 | 1 | -17%[87.6 µM] | 2%[87.6 µM] | 32µM*
Nc1ccc2ncnc(N3CCCCC3)c2c1 | 4 | ? | -12% | 28µM*
COc1ccc(C(=O)N2CCC3(CC2)CC(=O)c2ccccc2O3)cc1 | 10 | -20% | -24% | 32µM*
Cc1ccc(NC(=O)CCc2nc3cccnc3n2-c2ccccc2)cc1Cl | 22 | 5% | -11% | i
CCN1CCN(c2ccc(NC(=O)c3cccc(NC(=O)c4cccs4)c3)cc2)CC1 | . | . | . | i
